The full data set covers some 7,900 targets. This sample favours those with a hit. About 0.6% of all pairs of compound and target were hits.
What was measured:
Assay in all cases: log2 fold change, soluble protein after heating vs DMSO (PISA); higher = thermal stabilisation; K562 cells, 10 uM, 30 min; active = over 0.2 and 3.5 SD of the protein, either way, in both replicates (recomputed)
[1] = compound: COC1=CC=C(C=C1)CN2C=CC3=C2C=C(C=C3)C(=O)NO
Procedure, shortened: (§1)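 K562 cells (2×10^6 cells/mL) were treated with 10 μM compound for 30 min, and aliquots were heated for 3 min over 48°C-58°C. Pooled aliquots were extracted in PBS with 0.5% NP-40 at 4°C, and the supernatant after 21,000xg for 90 min was measured by TMTpro 16plex LC-MS/MS with channel sums equalised. Reported thermal stability, relative to control samples and from duplicates, is a log2 fold change.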

filanesib = compound: CON(C)C(=O)N1N=C(c2cc(F)ccc2F)S[C@@]1(CCCN)c1ccccc1 [filanesib]
Procedure, shortened: as §1

zotarolimus = compound: CO[C@H]1C[C@@H]2CC[C@@H](C)[C@@](O)(O2)C(=O)C(=O)N2CCCC[C@H]2C(=O)O[C@H]([C@H](C)C[C@@H]2CC[C@H](n3cnnn3)[C@H](OC)C2)CC(=O)[C@H](C)/C=C(\C)[C@@H](O)[C@@H](OC)C(=O)[C@H](C)C[C@H](C)/C=C/C=C/C=C/1C [zotarolimus]
Procedure, shortened: as §1

idasanutlin = compound: COc1cc(C(=O)O)ccc1NC(=O)[C@@H]1N[C@@H](CC(C)(C)C)[C@](C#N)(c2ccc(Cl)cc2F)[C@H]1c1cccc(Cl)c1F [idasanutlin]
Procedure, shortened: as §1

alisertib = compound: COc1cc(Nc2ncc3c(n2)-c2ccc(Cl)cc2C(c2c(F)cccc2OC)=NC3)ccc1C(=O)O [alisertib]
Procedure, shortened: as §1

[2] = compound: COc1cc2nc(-c3cc(F)ccc3O)nc(N[C@@H]3CNC[C@H]3C(C)(C)O)c2cc1OC
Procedure, shortened: as §1

gefitinib = compound: COc1cc2ncnc(Nc3ccc(F)c(Cl)c3)c2cc1OCCCN1CCOCC1 [gefitinib]
Procedure, shortened: as §1

[3] = compound: COc1cccc2cc(-c3nc([C@H]4CC[C@H](C(=O)O)CC4)n4ncnc(N)c34)[nH]c12
Procedure, shortened: as §1

lapatinib = compound: CS(=O)(=O)CCNCc1ccc(-c2ccc3ncnc(Nc4ccc(OCc5cccc(F)c5)c(Cl)c4)c3c2)o1 [lapatinib]
Procedure, shortened: as §1

pictilisib = compound: CS(=O)(=O)N1CCN(Cc2cc3nc(-c4cccc5[nH]ncc45)nc(N4CCOCC4)c3s2)CC1 [pictilisib]
Procedure, shortened: as §1

[4] = compound: CS(=O)(=O)c1ccc(-c2cnc(N)c(C(=O)Nc3ccccc3)n2)cc1
Procedure, shortened: as §1

crizotinib = compound: C[C@@H](Oc1cc(-c2cnn(C3CCNCC3)c2)cnc1N)c1c(Cl)ccc(F)c1Cl [crizotinib]
Procedure, shortened: as §1

[5] = compound: C[C@@H]1COCCN1C2=NC(=NC(=C2)C3(CC3)S(=O)(=O)C)C4=C5C=CNC5=CC=C4
Procedure, shortened: as §1

[6] = compound: C[C@H](C1=CC=C(C=C1)C(=O)NC2=C3C=CNC3=NC=C2)N
Procedure, shortened: as §1

duvelisib = compound: C[C@H](Nc1ncnc2nc[nH]c12)c1cc2cccc(Cl)c2c(=O)n1-c1ccccc1 [duvelisib]
Procedure, shortened: as §1

gandotinib = compound: Cc1cc(Nc2cc(CN3CCOCC3)c3nc(C)c(Cc4ccc(Cl)cc4F)n3n2)n[nH]1 [gandotinib]
Procedure, shortened: as §1

tozasertib = compound: Cc1cc(Nc2cc(N3CCN(C)CC3)nc(Sc3ccc(NC(=O)C4CC4)cc3)n2)n[nH]1 [tozasertib]
Procedure, shortened: as §1

[7] = compound: Cc1cc(SCc2sc(-c3ccc(C(F)(F)F)cc3)nc2C)ccc1OCC(=O)O
Procedure, shortened: as §1

doramapimod = compound: Cc1ccc(-n2nc(C(C)(C)C)cc2NC(=O)Nc2ccc(OCCN3CCOCC3)c3ccccc23)cc1 [doramapimod]
Procedure, shortened: as §1

ispinesib = compound: Cc1ccc(C(=O)N(CCCN)[C@@H](c2nc3cc(Cl)ccc3c(=O)n2Cc2ccccc2)C(C)C)cc1 [ispinesib]
Procedure, shortened: as §1

Measured: log2 fold change

EIF3J (UniProt O75822)
UniProt O75822, sequence (O75822 whole entry, looked up): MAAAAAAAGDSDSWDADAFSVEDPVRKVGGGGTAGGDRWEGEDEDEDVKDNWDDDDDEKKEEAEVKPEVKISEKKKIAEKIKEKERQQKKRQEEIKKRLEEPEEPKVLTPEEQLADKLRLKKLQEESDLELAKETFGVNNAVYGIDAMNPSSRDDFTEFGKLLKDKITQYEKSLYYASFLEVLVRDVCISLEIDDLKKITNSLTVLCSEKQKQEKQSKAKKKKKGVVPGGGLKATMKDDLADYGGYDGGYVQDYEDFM
inactive: [1] -0.067 | filanesib -0.086 | zotarolimus 0.007 | idasanutlin -0.042 | alisertib -0.018 | [2] 0.079 | gefitinib -0.004 | [3] -0.057 | lapatinib -0.057 | pictilisib -0.04 | [4] -0.024 | crizotinib -0.012 | [5] 0.009 | [6] -0.035 | duvelisib 0.048 | gandotinib -0.157 | tozasertib 0.038 | [7] 0.005 | doramapimod -0.022 | ispinesib 0.099

DCAF6 isoform 3 (UniProt Q58WW2)
UniProt Q58WW2, sequence (Q58WW2 whole entry, looked up): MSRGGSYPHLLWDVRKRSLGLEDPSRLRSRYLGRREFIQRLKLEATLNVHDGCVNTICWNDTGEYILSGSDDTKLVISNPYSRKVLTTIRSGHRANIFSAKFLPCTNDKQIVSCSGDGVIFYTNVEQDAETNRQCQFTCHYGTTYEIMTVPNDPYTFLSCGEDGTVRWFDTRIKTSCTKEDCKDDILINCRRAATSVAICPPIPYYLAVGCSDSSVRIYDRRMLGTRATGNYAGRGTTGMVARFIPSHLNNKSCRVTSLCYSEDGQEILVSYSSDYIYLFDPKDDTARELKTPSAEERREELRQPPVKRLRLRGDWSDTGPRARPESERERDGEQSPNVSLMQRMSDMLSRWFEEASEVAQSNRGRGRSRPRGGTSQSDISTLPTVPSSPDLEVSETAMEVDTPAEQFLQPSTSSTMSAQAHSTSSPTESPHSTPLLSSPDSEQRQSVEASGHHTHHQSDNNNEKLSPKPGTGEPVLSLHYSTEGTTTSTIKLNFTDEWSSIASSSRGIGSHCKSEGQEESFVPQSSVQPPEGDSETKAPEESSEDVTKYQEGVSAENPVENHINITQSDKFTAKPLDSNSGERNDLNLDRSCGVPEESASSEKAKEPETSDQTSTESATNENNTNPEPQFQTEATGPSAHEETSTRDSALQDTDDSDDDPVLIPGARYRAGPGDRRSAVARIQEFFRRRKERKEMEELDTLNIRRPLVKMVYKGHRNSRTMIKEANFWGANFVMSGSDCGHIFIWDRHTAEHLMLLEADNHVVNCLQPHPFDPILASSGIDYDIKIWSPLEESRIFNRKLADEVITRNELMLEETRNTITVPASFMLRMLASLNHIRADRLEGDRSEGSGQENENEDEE
inactive: [1] -0.007 | filanesib -0.017 | zotarolimus -0.045 | idasanutlin -0.026 | alisertib -0.081 | [2] -0.023 | gefitinib -0.01 | [3] 0.059 | lapatinib 0.016 | pictilisib 0.001 | [4] -0.008 | crizotinib 0.132 | [5] 0.026 | [6] -0.054 | duvelisib 0.025 | gandotinib -0.024 | tozasertib -0.034 | [7] -0.058 | doramapimod 0.056 | ispinesib 0.027

DMXL1 (UniProt Q9Y485)
inactive: [1] 0.023 | filanesib 0.046 | zotarolimus -0.008 | idasanutlin -0.012 | alisertib -0.003 | [2] 0.02 | gefitinib -0.029 | [3] -0.003 | lapatinib -0.02 | pictilisib -0.015 | [4] -0.012 | crizotinib -0.092 | [5] 0.002 | [6] 0.048 | duvelisib -0.011 | gandotinib -0.013 | tozasertib -0.03 | [7] 0 | doramapimod 0.047 | ispinesib -0.217

DCUN1D1 (UniProt Q96GG9)
UniProt Q96GG9, sequence (Q96GG9 whole entry, looked up): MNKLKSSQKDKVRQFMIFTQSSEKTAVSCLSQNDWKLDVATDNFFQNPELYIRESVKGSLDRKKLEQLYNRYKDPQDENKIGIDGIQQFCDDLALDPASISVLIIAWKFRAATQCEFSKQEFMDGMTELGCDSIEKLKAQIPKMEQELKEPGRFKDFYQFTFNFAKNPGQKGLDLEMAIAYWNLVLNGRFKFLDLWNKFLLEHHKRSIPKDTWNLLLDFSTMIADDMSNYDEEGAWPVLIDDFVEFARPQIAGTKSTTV
inactive: [1] 0.065 | filanesib -0.003 | zotarolimus 0.015 | idasanutlin -0.062 | alisertib 0.008 | [2] -0.021 | gefitinib 0.004 | [3] 0.031 | lapatinib 0.019 | pictilisib 0.015 | [4] -0.027 | crizotinib -0.061 | [5] -0.047 | [6] -0.067 | duvelisib 0.004 | gandotinib -0.059 | tozasertib -0.004 | [7] 0.002 | doramapimod -0.053 | ispinesib 0.036

DBN1 isoform 3 (UniProt Q16643)
UniProt Q16643, sequence (Q16643 whole entry, looked up): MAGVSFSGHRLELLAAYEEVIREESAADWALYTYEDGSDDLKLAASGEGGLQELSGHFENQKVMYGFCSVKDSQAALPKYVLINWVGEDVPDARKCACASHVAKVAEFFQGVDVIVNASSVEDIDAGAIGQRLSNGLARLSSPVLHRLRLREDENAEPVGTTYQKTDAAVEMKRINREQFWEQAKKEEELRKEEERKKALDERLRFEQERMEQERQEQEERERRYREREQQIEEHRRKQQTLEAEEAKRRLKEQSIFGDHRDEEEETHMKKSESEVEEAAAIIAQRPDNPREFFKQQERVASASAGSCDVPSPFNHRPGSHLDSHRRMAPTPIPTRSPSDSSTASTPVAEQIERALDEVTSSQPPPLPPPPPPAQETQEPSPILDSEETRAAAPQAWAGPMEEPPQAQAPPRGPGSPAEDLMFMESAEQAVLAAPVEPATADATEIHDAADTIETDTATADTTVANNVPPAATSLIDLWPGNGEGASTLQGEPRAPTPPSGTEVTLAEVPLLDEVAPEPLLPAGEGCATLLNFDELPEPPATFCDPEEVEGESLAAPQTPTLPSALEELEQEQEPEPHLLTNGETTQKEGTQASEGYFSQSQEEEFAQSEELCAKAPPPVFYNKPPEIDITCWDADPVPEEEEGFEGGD
inactive: [1] 0.012 | filanesib 0.182 | zotarolimus 0.074 | idasanutlin 0.061 | alisertib -0.023 | [2] -0.024 | gefitinib 0.05 | [3] 0.084 | lapatinib -0.041 | pictilisib -0.111 | [4] -0.063 | crizotinib 0.088 | [5] -0.075 | [6] 0.044 | duvelisib -0.097 | gandotinib -0.009 | tozasertib 0.158 | [7] -0.02 | doramapimod 0.02 | ispinesib 0.071

DCTN1 isoform 4 (UniProt Q14203)
inactive: [1] -0.007 | filanesib 0.047 | zotarolimus 0.095 | idasanutlin 0.012 | alisertib -0.045 | [2] 0.007 | gefitinib 0.042 | [3] -0.083 | lapatinib -0.007 | pictilisib -0.135 | [4] -0.013 | crizotinib -0.112 | [5] 0.015 | [6] 0.131 | duvelisib -0.045 | gandotinib 0.016 | tozasertib 0.037 | [7] 0.111 | doramapimod 0.088 | ispinesib -0.141

CWC27 (UniProt Q6UX04)
UniProt Q6UX04, sequence (Q6UX04 whole entry, looked up): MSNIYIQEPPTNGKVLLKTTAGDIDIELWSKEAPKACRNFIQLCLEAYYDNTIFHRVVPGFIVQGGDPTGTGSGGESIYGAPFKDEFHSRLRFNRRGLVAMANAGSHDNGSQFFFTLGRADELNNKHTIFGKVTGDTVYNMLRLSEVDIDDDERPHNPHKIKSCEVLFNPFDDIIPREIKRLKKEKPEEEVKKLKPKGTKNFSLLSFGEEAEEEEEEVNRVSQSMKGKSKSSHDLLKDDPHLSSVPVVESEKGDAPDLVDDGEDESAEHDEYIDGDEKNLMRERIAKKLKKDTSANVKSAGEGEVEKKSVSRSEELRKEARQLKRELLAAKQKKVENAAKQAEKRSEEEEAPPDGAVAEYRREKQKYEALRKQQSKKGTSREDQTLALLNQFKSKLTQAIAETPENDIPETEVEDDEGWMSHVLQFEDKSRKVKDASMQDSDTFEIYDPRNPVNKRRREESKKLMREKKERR
inactive: [1] 0.047 | filanesib -0.017 | zotarolimus -0.068 | idasanutlin 0.014 | alisertib -0.043 | [2] 0.061 | gefitinib 0.021 | [3] -0.046 | lapatinib -0.004 | pictilisib -0.036 | [4] 0.03 | crizotinib 0.14 | [5] 0.145 | [6] -0.001 | duvelisib 0.144 | gandotinib 0.033 | tozasertib 0.077 | [7] 0.169 | doramapimod -0.091 | ispinesib -0.017

FADS3 (UniProt Q9Y5Q0)
active: ispinesib -0.311
inactive: [1] -0.067 | filanesib -0.151 | zotarolimus -0.062 | idasanutlin 0.007 | alisertib 0.005 | [2] -0.036 | gefitinib 0.04 | [3] 0.168 | lapatinib 0.097 | pictilisib 0.168 | [4] 0.042 | crizotinib -0.237 | [5] 0.198 | [6] 0.055 | duvelisib 0.079 | gandotinib -0.058 | tozasertib -0.042 | [7] 0.073 | doramapimod -0.013

CTSZ (UniProt Q9UBR2)
active: ispinesib -0.481
inactive: [1] 0.073 | filanesib -0.05 | zotarolimus 0.011 | idasanutlin -0.019 | alisertib -0.079 | [2] -0.172 | gefitinib 0.035 | [3] 0.07 | lapatinib 0.015 | pictilisib 0.176 | [4] -0.001 | crizotinib -0.007 | [5] 0.021 | [6] -0.033 | duvelisib -0.037 | gandotinib 0.03 | tozasertib -0.015 | [7] -0.037 | doramapimod 0.05

EFCAB14 (UniProt O75071)
UniProt O75071, sequence (O75071 whole entry, looked up): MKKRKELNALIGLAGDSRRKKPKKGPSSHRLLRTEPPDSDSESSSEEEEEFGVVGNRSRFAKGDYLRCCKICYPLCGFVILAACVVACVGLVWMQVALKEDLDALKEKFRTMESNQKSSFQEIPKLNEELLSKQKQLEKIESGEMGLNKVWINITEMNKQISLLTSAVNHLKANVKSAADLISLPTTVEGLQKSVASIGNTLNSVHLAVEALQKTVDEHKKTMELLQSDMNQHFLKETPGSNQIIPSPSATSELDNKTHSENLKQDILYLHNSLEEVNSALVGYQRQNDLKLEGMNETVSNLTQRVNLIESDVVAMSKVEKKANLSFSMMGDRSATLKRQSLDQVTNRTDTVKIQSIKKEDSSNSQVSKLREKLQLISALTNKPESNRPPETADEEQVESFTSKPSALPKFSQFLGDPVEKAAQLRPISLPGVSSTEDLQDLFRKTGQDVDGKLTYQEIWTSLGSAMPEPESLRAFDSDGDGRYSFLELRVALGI
active: crizotinib -0.301
inactive: [1] 0.139 | filanesib -0.018 | zotarolimus 0.147 | idasanutlin 0.027 | alisertib 0.043 | [2] -0.014 | gefitinib 0.04 | [3] -0.04 | lapatinib 0.021 | pictilisib 0.06 | [4] 0.045 | [5] 0.083 | [6] 0.041 | duvelisib 0.006 | gandotinib -0.009 | tozasertib -0.097 | [7] -0.006 | doramapimod -0.01 | ispinesib -0.004

DHFR (UniProt P00374)
active: crizotinib 0.956 | duvelisib 0.604
inactive: [1] -0.057 | filanesib 0.089 | zotarolimus 0.065 | idasanutlin -0.051 | alisertib -0.08 | [2] 0.109 | gefitinib -0.021 | [3] -0.05 | lapatinib -0.061 | pictilisib 0.039 | [4] -0.009 | [5] -0.015 | [6] 0.239 | gandotinib -0.194 | tozasertib -0.151 | [7] 0.048 | doramapimod 0.179 | ispinesib -0.207

DTYMK (UniProt P23919)
UniProt P23919, sequence (P23919 whole entry, looked up): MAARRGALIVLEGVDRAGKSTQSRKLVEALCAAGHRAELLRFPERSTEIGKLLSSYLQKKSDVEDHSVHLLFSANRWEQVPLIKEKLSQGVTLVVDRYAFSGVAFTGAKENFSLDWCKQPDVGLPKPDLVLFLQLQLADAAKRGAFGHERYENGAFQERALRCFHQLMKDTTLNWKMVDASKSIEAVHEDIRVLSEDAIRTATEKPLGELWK
inactive: [1] -0.043 | filanesib -0.09 | zotarolimus -0.023 | idasanutlin -0.065 | alisertib -0.014 | [2] 0.047 | gefitinib -0.108 | [3] 0.152 | lapatinib -0.026 | pictilisib -0.054 | [4] 0.046 | crizotinib -0.146 | [5] 0 | [6] -0.022 | duvelisib 0.094 | gandotinib -0.217 | tozasertib -0.109 | [7] -0.009 | doramapimod -0.025 | ispinesib 0.032

DTWD2 (UniProt Q8NBA8)
UniProt Q8NBA8, sequence (Q8NBA8 whole entry, looked up): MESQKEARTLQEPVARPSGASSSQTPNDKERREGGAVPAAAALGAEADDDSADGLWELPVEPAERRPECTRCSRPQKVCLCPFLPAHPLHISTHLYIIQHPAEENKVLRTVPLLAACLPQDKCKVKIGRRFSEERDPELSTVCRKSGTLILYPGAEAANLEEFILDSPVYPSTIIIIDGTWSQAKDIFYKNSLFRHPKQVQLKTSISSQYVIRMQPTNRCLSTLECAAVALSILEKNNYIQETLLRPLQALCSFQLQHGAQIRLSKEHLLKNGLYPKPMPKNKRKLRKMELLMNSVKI
inactive: [1] -0.229 | filanesib 0.307 | zotarolimus -0.036 | idasanutlin -0.073 | alisertib 0.069 | [2] -0.18 | gefitinib -0.159 | [3] 0.002 | lapatinib 0.151 | pictilisib -0.042 | [4] 0.06 | crizotinib 0.133 | [5] 0.137 | [6] -0.103 | duvelisib -0.036 | gandotinib 0.027 | tozasertib -0.019 | [7] 0 | doramapimod 0.009 | ispinesib -0.092

CUX1 isoform 3 (UniProt P39880)
UniProt P39880, sequence (P39880 whole entry, looked up): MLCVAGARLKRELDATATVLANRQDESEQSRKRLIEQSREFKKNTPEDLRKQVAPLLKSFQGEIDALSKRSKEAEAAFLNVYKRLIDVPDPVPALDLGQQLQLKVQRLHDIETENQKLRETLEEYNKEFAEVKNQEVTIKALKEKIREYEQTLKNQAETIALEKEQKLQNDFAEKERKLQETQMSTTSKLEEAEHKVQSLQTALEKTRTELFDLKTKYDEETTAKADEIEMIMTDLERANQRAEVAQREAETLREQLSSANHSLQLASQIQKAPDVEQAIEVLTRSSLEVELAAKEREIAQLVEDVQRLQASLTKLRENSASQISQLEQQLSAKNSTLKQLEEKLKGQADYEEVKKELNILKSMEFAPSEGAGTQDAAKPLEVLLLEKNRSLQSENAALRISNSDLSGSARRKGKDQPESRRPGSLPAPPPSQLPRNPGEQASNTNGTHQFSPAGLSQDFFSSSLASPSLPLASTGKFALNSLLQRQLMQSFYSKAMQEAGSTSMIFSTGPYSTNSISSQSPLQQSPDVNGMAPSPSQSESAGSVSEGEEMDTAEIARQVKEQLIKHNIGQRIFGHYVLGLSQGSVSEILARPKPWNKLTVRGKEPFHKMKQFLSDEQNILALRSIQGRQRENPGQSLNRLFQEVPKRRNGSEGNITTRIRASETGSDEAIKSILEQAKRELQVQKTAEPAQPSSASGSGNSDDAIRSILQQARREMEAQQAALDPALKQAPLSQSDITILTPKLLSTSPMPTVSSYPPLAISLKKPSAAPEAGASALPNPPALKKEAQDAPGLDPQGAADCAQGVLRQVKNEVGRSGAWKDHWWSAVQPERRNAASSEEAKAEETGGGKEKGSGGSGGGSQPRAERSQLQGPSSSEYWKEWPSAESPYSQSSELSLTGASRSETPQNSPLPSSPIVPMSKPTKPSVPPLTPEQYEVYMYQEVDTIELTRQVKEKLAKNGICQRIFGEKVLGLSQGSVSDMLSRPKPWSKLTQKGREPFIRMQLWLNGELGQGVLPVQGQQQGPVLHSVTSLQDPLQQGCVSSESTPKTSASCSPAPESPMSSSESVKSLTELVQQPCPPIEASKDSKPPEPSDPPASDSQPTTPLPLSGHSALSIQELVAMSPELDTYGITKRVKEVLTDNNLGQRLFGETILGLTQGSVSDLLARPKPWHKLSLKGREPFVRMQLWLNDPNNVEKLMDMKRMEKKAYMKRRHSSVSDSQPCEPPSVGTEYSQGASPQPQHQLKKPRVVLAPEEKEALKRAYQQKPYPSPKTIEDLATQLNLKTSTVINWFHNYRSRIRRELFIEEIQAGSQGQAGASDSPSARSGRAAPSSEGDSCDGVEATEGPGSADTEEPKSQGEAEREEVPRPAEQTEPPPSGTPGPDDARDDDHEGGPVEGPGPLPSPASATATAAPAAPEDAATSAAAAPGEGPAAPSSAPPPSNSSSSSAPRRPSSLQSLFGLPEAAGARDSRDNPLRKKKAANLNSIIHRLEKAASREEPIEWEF
inactive: [1] 0.068 | filanesib 0.001 | zotarolimus -0.002 | idasanutlin 0.012 | alisertib -0.047 | [2] -0.024 | gefitinib 0.009 | [3] 0.008 | lapatinib 0.013 | pictilisib 0.054 | [4] 0.02 | crizotinib -0.023 | [5] 0.086 | [6] -0.002 | duvelisib 0.064 | gandotinib -0.048 | tozasertib 0.029 | [7] -0.026 | doramapimod 0.019 | ispinesib -0.101

EXTL2 (UniProt Q9UBQ6)
inactive: [1] 0.051 | filanesib -0.023 | zotarolimus -0.147 | idasanutlin -0.121 | alisertib -0.144 | [2] -0.094 | gefitinib 0.075 | [3] 0.123 | lapatinib 0.05 | pictilisib -0.111 | [4] 0.132 | crizotinib 0.111 | [5] 0.014 | [6] -0.227 | duvelisib -0.015 | gandotinib 0.068 | tozasertib 0.141 | [7] -0.046 | doramapimod -0.01 | ispinesib 0.108

CTSA (UniProt P10619)
active: crizotinib -0.563 | ispinesib -0.237
inactive: [1] 0.01 | filanesib -0.111 | zotarolimus -0.024 | idasanutlin 0.015 | alisertib 0.029 | [2] 0.023 | gefitinib 0.1 | [3] 0.065 | lapatinib 0.045 | pictilisib 0.038 | [4] 0.032 | [5] 0.002 | [6] -0.036 | duvelisib -0.039 | gandotinib 0.043 | tozasertib 0.011 | [7] 0.003 | doramapimod 0.009
